Reference: PubChem BioAssay (NCI)
About 83,000 compounds went through this panel and 20% of them were active in at least one assay; those are over-represented in the sample as a whole.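 The test compound was applied at a single concentration to cells in 96-well plates for 48 hours, and percent growth was recorded.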 Calls of active or inactive are those of the source. Rule for the calls: active = growth percent below 10; inactive = the rest.

How the values were obtained:
Test in all cases: NCI-60 one-dose screen, 48 h (100 = growth as untreated, 0 = no growth, -100 = all killed)
Conditions in all cases: 10 µM unless noted
DU-145 prostate = test system: DU-145 prostate
K-562 leukemia = test system: K-562 leukemia
MALME-3M melanoma = test system: MALME-3M melanoma
MDA-MB-231 breast = test system: MDA-MB-231 breast
RXF 393 renal = test system: RXF 393 renal
SF-268 CNS = test system: SF-268 CNS
SF-295 CNS = test system: SF-295 CNS
SF-539 CNS = test system: SF-539 CNS
UACC-257 melanoma = test system: UACC-257 melanoma
M14 melanoma = test system: M14 melanoma
HCT-15 colon = test system: HCT-15 colon
HT29 colon = test system: HT29 colon
SNB-19 CNS = test system: SNB-19 CNS
U251 CNS = test system: U251 CNS
PC-3 prostate = test system: PC-3 prostate
SK-MEL-5 melanoma = test system: SK-MEL-5 melanoma
UACC-62 melanoma = test system: UACC-62 melanoma
LOX IMVI melanoma = test system: LOX IMVI melanoma
SK-MEL-28 melanoma = test system: SK-MEL-28 melanoma
SNB-75 CNS = test system: SNB-75 CNS

Measured: growth

Brc1ccc(-c2cc(-c3ccc4c(c3)OCCO4)n[nH]2)s1
inactive: DU-145 prostate 39.8% | K-562 leukemia 12.4% | MALME-3M melanoma 45.8% | MDA-MB-231 breast 41.9% | RXF 393 renal 32% | SF-268 CNS 62.4% | SF-295 CNS 18.4% | SF-539 CNS 23.5% | UACC-257 melanoma 75.1% | M14 melanoma 21.3% | HCT-15 colon 19.2% | HT29 colon 11.1% | SNB-19 CNS 42.6% | U251 CNS 27.8% | PC-3 prostate 50% | SK-MEL-5 melanoma 12.1% | UACC-62 melanoma 49.5% | LOX IMVI melanoma 41.7% | SK-MEL-28 melanoma 57.8%

Cc1ccccc1NC(=O)Nc1nc2ccc([N+](=O)[O-])cc2s1
inactive: DU-145 prostate 20.3% | MDA-MB-231 breast 17.6% | RXF 393 renal 12.1% | SF-268 CNS 18.6% | SF-539 CNS 13.6% | M14 melanoma 19.9% | HCT-15 colon 12.1% | SNB-19 CNS 14.1% | UACC-62 melanoma 11.6% | LOX IMVI melanoma 12.1% | SK-MEL-28 melanoma 16.6%
active: K-562 leukemia 5.43% | MALME-3M melanoma -6.54% | SF-295 CNS 6.9% | UACC-257 melanoma -1.96% | HT29 colon 5.11% | U251 CNS 3.34% | PC-3 prostate 2.79% | SK-MEL-5 melanoma -47.2%

O=C(COc1ccc(/C=C2\C(=O)Nc3ccc(F)cc32)cc1)Nc1ccccc1
inactive: DU-145 prostate 104% | K-562 leukemia 89.6% | MALME-3M melanoma 102% | MDA-MB-231 breast 104% | RXF 393 renal 120% | SF-268 CNS 95.1% | SF-295 CNS 105% | SF-539 CNS 93.8% | UACC-257 melanoma 104% | M14 melanoma 94.4% | HCT-15 colon 99.1% | HT29 colon 107% | SNB-19 CNS 93.3% | U251 CNS 94.4% | PC-3 prostate 94.9% | SK-MEL-5 melanoma 100% | UACC-62 melanoma 88.1% | LOX IMVI melanoma 79.6% | SK-MEL-28 melanoma 106%

O=C(CCCCCCN1CC(=O)N2[C@@H](c3cccs3)c3[nH]c4ccccc4c3C[C@H]2C1=O)NO
inactive: DU-145 prostate 90.2% | K-562 leukemia 64.7% | MALME-3M melanoma 27.2% | MDA-MB-231 breast 93.7% | RXF 393 renal 89.3% | SF-268 CNS 101% | SF-295 CNS 96.9% | SF-539 CNS 73.8% | UACC-257 melanoma 66.9% | M14 melanoma 84.3% | HCT-15 colon 96.1% | HT29 colon 78.9% | SNB-19 CNS 78.1% | U251 CNS 76.5% | SK-MEL-5 melanoma 74.8% | LOX IMVI melanoma 68.4% | SK-MEL-28 melanoma 70.2%
active: UACC-62 melanoma 5.39%

O=C(CCCCCCN1CC(=O)N2[C@@H](C3CC3)c3[nH]c4ccccc4c3C[C@H]2C1=O)NO
inactive: DU-145 prostate 70.9% | K-562 leukemia 21.5% | MALME-3M melanoma 10.1% | MDA-MB-231 breast 83.7% | RXF 393 renal 76.5% | SF-268 CNS 93.6% | SF-295 CNS 74.9% | SF-539 CNS 60.7% | UACC-257 melanoma 41.9% | M14 melanoma 60.2% | HCT-15 colon 92.9% | HT29 colon 78.3% | SNB-19 CNS 68.4% | U251 CNS 53.1% | PC-3 prostate 74.7% | SK-MEL-5 melanoma 44.1% | UACC-62 melanoma 31.8% | LOX IMVI melanoma 33.2% | SK-MEL-28 melanoma 32.3%

Cc1ccc(NC(=O)/C=C/c2ccc(OCCCOc3ccc4c(C)cc(=O)oc4c3)cc2)cc1
inactive: DU-145 prostate 60.6% | K-562 leukemia 90.7% | MALME-3M melanoma 44.8% | MDA-MB-231 breast 54.6% | RXF 393 renal 44.1% | SF-268 CNS 39.1% | SF-295 CNS 50.1% | SF-539 CNS 57.8% | UACC-257 melanoma 69.8% | M14 melanoma 88.3% | HCT-15 colon 85.5% | HT29 colon 71.3% | SNB-19 CNS 38.2% | U251 CNS 71.6% | PC-3 prostate 74.5% | SK-MEL-5 melanoma 76.9% | UACC-62 melanoma 93% | LOX IMVI melanoma 68.8% | SK-MEL-28 melanoma 59.9%

CCn1c2ccc(/C=N/N(C)S(=O)(=O)CCN(C)C)cc2c2cc(/C=N/N(C)S(=O)(=O)CCN(C)C)ccc21
inactive: DU-145 prostate 77.3% | MALME-3M melanoma 62.7% | MDA-MB-231 breast 55% | RXF 393 renal 46.9% | SF-268 CNS 76.7% | SF-295 CNS 80% | UACC-257 melanoma 92.8% | M14 melanoma 66% | HCT-15 colon 26.2% | HT29 colon 44.8% | SNB-19 CNS 85.8% | PC-3 prostate 85.8% | SK-MEL-5 melanoma 62.4% | UACC-62 melanoma 81.7% | SK-MEL-28 melanoma 87.9%
active: K-562 leukemia 8.55% | SF-539 CNS 4.32% | LOX IMVI melanoma -15.3%

CC(=O)N1N=C(c2cc3ccccc3oc2=O)CC1c1cn(-c2ccccc2)nc1-c1ccc(C)cc1 (stereo not given)
inactive: DU-145 prostate 103% | K-562 leukemia 103% | MALME-3M melanoma 92.3% | MDA-MB-231 breast 94.4% | RXF 393 renal 98.8% | SF-268 CNS 98.7% | SF-295 CNS 100% | SF-539 CNS 90.1% | UACC-257 melanoma 99.4% | M14 melanoma 101% | HCT-15 colon 103% | HT29 colon 108% | SNB-19 CNS 96% | U251 CNS 104% | PC-3 prostate 93% | SK-MEL-5 melanoma 101% | UACC-62 melanoma 95.2% | LOX IMVI melanoma 95.7% | SK-MEL-28 melanoma 106%

CC1=C(C)C(=O)C(Nc2cccc(C(=O)OC(C)(C)C)c2)=C(Cl)C1=O
inactive: DU-145 prostate 103% | K-562 leukemia 21.6% | MALME-3M melanoma 94.4% | MDA-MB-231 breast 48.9% | RXF 393 renal 103% | SF-268 CNS 92% | SF-295 CNS 105% | SF-539 CNS 96.6% | UACC-257 melanoma 91.4% | M14 melanoma 83.3% | HCT-15 colon 80.2% | HT29 colon 98.2% | SNB-19 CNS 91.5% | PC-3 prostate 76.9% | SK-MEL-5 melanoma 98.1% | UACC-62 melanoma 93.4% | LOX IMVI melanoma 62.6% | SK-MEL-28 melanoma 104%

CCc1cc2c(cc1Cl)nc1c(=O)[nH]c(=O)nc-1n2CCOCC(C)C
inactive: DU-145 prostate 95% | K-562 leukemia 42.1% | MDA-MB-231 breast 55.8% | RXF 393 renal 80.5% | SF-268 CNS 80% | SF-295 CNS 60% | SF-539 CNS 79.3% | UACC-257 melanoma 36.6% | M14 melanoma 49.4% | HCT-15 colon 47.4% | HT29 colon 24.3% | SNB-75 CNS 92.5% | SNB-19 CNS 85% | PC-3 prostate 68.9% | SK-MEL-5 melanoma 34.4% | UACC-62 melanoma 72.1% | LOX IMVI melanoma 49.8% | SK-MEL-28 melanoma 87%
active: MALME-3M melanoma 2.24%

O=C(Nc1ccccc1)Nc1nc2ccc([N+](=O)[O-])cc2[nH]1
inactive: DU-145 prostate 56.3% | K-562 leukemia 43.4% | MALME-3M melanoma 40.1% | MDA-MB-231 breast 74.9% | RXF 393 renal 60% | SF-268 CNS 71.5% | SF-295 CNS 66.3% | SF-539 CNS 61.7% | UACC-257 melanoma 57.4% | M14 melanoma 58.2% | HCT-15 colon 40.9% | HT29 colon 84.4% | SNB-19 CNS 66.3% | U251 CNS 55.5% | PC-3 prostate 45.8% | SK-MEL-5 melanoma 40.4% | UACC-62 melanoma 44% | LOX IMVI melanoma 57.2% | SK-MEL-28 melanoma 61.6%

N#Cc1c(-c2cccs2)cc(-c2cnccn2)nc1SCC(=O)N/N=C/c1cccs1
active: RXF 393 renal -1.38% | SF-539 CNS 9.8% | LOX IMVI melanoma 7.29%
inactive: DU-145 prostate 37.3% | K-562 leukemia 63.2% | MALME-3M melanoma 39.2% | MDA-MB-231 breast 40.3% | SF-268 CNS 53.7% | SF-295 CNS 48.8% | UACC-257 melanoma 53.9% | M14 melanoma 57.4% | HCT-15 colon 62.8% | HT29 colon 30.9% | SNB-75 CNS 42.8% | SNB-19 CNS 47.7% | PC-3 prostate 53.6% | SK-MEL-5 melanoma 20.5% | UACC-62 melanoma 55.6% | SK-MEL-28 melanoma 27.5%

Cn1cc(-c2cc3ncnc(Nc4ccc(NC(=O)Nc5cc(C(C)(C)C)on5)cc4)c3s2)cn1
inactive: DU-145 prostate 47.8% | MALME-3M melanoma 17.3% | MDA-MB-231 breast 28% | SF-268 CNS 45.5% | UACC-257 melanoma 25.3% | M14 melanoma 11.6% | HCT-15 colon 27.9% | HT29 colon 16.7% | SNB-19 CNS 56.4% | U251 CNS 37.9% | PC-3 prostate 28.5% | SK-MEL-5 melanoma 20.8% | UACC-62 melanoma 22.2% | SK-MEL-28 melanoma 15%
active: K-562 leukemia 8.65% | RXF 393 renal -5.22% | SF-295 CNS -37.8% | SF-539 CNS -47.8% | LOX IMVI melanoma 6.08%

Cn1c2nc3ccccc3c-2cc2ccccc21
inactive: DU-145 prostate 30.9% | K-562 leukemia 21.1% | MALME-3M melanoma 36.6% | MDA-MB-231 breast 36.1% | RXF 393 renal 43.3% | SF-268 CNS 57.3% | SF-295 CNS 39.6% | SF-539 CNS 39.1% | UACC-257 melanoma 49.2% | M14 melanoma 48.3% | HCT-15 colon 25% | HT29 colon 30.2% | SNB-19 CNS 45.5% | U251 CNS 41.7% | SK-MEL-5 melanoma 31.2% | UACC-62 melanoma 46.2% | LOX IMVI melanoma 18.9% | SK-MEL-28 melanoma 76.1%

CNC(=O)c1cc(Oc2ccc3c(c2)sc2nc(-c4ccc(N(C)C)cc4)cn23)ccn1
active: SF-295 CNS 8.54% | SF-539 CNS -14% | HCT-15 colon 8.11% | HT29 colon -16.1% | LOX IMVI melanoma 0.0095%
inactive: DU-145 prostate 20.2% | K-562 leukemia 11.8% | MALME-3M melanoma 57.5% | MDA-MB-231 breast 15.9% | RXF 393 renal 13.9% | SF-268 CNS 45.7% | UACC-257 melanoma 78.8% | M14 melanoma 19.1% | SNB-19 CNS 25% | PC-3 prostate 32.4% | SK-MEL-5 melanoma 11.9% | UACC-62 melanoma 41.4% | SK-MEL-28 melanoma 56.8%
